High-throughput results deposited in PubChem by National Center for Advancing Translational Sciences (NCATS).
D2 PAM-1 = D2 dopamine receptor (human) potentiation. P14416. HEK293 T-REx D2, calcium flux, EC20 dopamine potentiation. potentiation, % at 10 µM. 340,000 compounds, 0.34% hits;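 active means potentiation over 3 SD above the plate norm, cut at about 30% in these data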; further: 0% is about no effect
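Calcium flux readout, no-wash dye, 1 read/s. Inducible HEK293 Trex D2 line, overnight 30 C. Compound alone 180 s (agonist flags), then EC20 dopamine, another 180 s to score potentiation.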
D2 antagonist = antagonizes the human D2 dopamine receptor. 340,000 compounds, 2% hits. inhibition, % at 10 µM. HEK293 TREx D2 cells, calcium flux, dopamine EC80; in the data active means inhibition above about 30%; inactive means below that, where a call was filed; further: 0% is about no effect
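Calcium mobilization kinetics were recorded at 1 s intervals in tetracycline-induced HEK293 T-REx D2 cells, first for 180 s after compound addition and then 180 s after EC80 dopamine.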
D2 ag-1 = agonists of human D2 dopamine receptor (beta-arrestin) | P14416 | 360,000 compounds, 0.084% hits | activation, % (concentration not given with the values) | AID 624465 | DiscoveRx PathHunter D2 beta-arrestin, luminescence, 90 min; 100% = 57 uM dopamine signal; in the data active means activation above about 40%; inconclusive means between about 15% and that limit
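DiscoveRx PathHunter D2 beta-arrestin cells (2,100/well) attached overnight, then compound-stimulated 90 min at 37 C in HBSS/10 mM HEPES/0.1% Tween-20 buffer; beta-galactosidase complementation read by luminescence after 1 h at ambient temperature. Dopamine 57 uM final (EC100) as control.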
D2 PAM-2 = potentiates the human D2 dopamine receptor allosterically; P14416; AID 624464; 360,000 compounds, 0.23% hits; potentiation, % (test concentration not listed); DiscoveRx D2 beta-arrestin cells, luminescence, 90 min; 100% = 57 uM dopamine signal; in the data active means potentiation above about 50%; inconclusive means mostly about 30% to 49%
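PathHunter beta-arrestin assay in DiscoveRx D2 cells. Compounds were added with an EC20 of dopamine (50 nM final) for 90 min at 37 deg C. Luminescence was read 1 h after detection reagent, with 57 uM dopamine as the EC100 control.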
D2 ag-2 = agonists of human D2 dopamine receptor | activation, % at 2 µM | 340,000 compounds, 0.53% hits | AID 485358 | HEK293 T-REx D2 cells, calcium flux agonist mode;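 active means activation over 3 SD above normal in the single-dose calcium agonist read, cut at about 30% in these data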; further: 0% is about no effect
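HEK293 Trex D2 cells, tetracycline-induced, o/n 30 C 5% CO2; no-wash Ca dye, RT 30–90 min; 10-cycle baseline, 23 nl cpd added, kinetic Ca read 180 s; agonist hits = positive Ca response.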
D3 ag = confirmation of human D3 dopamine receptor agonists, beta-arrestin; 2,300 compounds, 4% hits; Potency, µM (top dose mostly 76.9 µM), inactives show top-dose activation, actives largely listed as activators; shares compounds with D2 ag-2; DiscoveRx D3 beta-arrestin cells, luminescence, 90 min;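 further: potency means the concentration at half of the fitted maximal effect; 100% = dopamine control response; nearly all actives have a fitted effect of over 70% in size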
Target sequence (P35462 whole entry, looked up): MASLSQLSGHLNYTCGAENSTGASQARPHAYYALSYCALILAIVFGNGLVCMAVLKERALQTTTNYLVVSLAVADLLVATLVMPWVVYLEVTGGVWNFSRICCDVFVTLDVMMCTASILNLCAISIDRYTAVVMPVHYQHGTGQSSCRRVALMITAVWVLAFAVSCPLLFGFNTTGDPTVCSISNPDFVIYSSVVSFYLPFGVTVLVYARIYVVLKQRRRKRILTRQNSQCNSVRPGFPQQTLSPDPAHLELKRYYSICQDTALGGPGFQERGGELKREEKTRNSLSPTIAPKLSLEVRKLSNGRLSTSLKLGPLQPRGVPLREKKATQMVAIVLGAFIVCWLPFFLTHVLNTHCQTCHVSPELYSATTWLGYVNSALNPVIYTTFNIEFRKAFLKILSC
D2 ag-3 = D2 receptor agonism, beta-arrestin counterscreen | shares compounds with D2 ag-2 | DiscoveRx PathHunter D2 beta-arrestin, luminescence, 90 min; response scale: percent relative to full dopamine signal | Potency, µM (titrated, usually from 76.9 µM), for inactives: top-dose activation, hits mostly activators | 2,300 compounds, 5.9% hits | AID 720507; further: potency means the concentration at half of the fitted maximal effect; % of control where 0% means no effect; nearly all actives have a fitted effect of over 70% in size
Active calls of the source: *; u = inconclusive; x = no result given. This is a sample that favours compounds with a hit; in the whole collection about 2.4% have one here. Unless noted, the call rests on the fitted dose curve; in most records, active means well fitted activation curve with a large enough effect; inconclusive means small, poorly fitted or top-dose-only effect; inactive means flat fitted curve, though single readings scatter.

SMILES	D2 PAM-1	D2 antagonist	D2 ag-1	D2 PAM-2	D2 ag-2	D3 ag	D2 ag-3
Cc1nc2ccccc2c(=O)n1-c1c(Cl)cccc1Cl	x	x	-1	-4	x	x	x
COC(=O)C1=C(c2ccc(-c3ccccc3)c(F)c2)C[C@@H]2CC[C@H]1N2C(=O)NCCO	-2	4	-2	-12	0	-2%	2%
CCC(N)Cc1c[nH]c2ccccc12 (configuration not stated)	-5	-24	1	-4	12	-4%	-3%
COC(=O)C1=C(c2ccc(OC(F)(F)F)cc2)C[C@@H]2CC[C@H]1N2C(=O)NC1CC1	10	-14	-8	-5	0	0%	5%
Cc1cc(O)c(CN2CCN(c3ccccc3)CC2)cc1C	-34	49*	-2	-31	6	x	x
COc1cc2c3c(c1OC)-c1cc(O)ccc1CC3NCC2 (configuration not stated)	-10	0	9	-13	21	-4%	16%
Cc1cccc(N2CCN(CCc3ccccc3)CC2)c1C	10	-18	-8	-26	-1	x	x
O=c1c2ccccc2nc(-c2ccco2)n1-c1nccs1	0	30*	-3	-5	1	x	x
O=C(CCc1ccccc1)N1Cc2cc(N3CCCCC3)ccc2-n2nncc2C1	x	x	-2	-3	x	x	x
COc1cccc(O)c1CN1CCCC(C(=O)c2sccc2C)C1 (configuration not stated)	-18	8	-4	-32	0	x	x
CCCCn1c(N)c(C(=O)OCCOC)c2nc3ccccc3nc21	x	x	-2	4	x	x	x
CCCC1=C(C(=O)OCC)C2(C(=O)Nc3ccc(C)cc32)C(C#N)=C(N)O1 (configuration not stated)	19	7	5	u	0	x	x
O=c1[nH]c(=S)n(C2CCCCC2)c(O)c1/C=N/N1CCOCC1	-7	4	-6	-28	-1	x	x
COc1ccc(CC2c3cc(OC)c(OC)cc3CCN2C)cc1OC (configuration not stated)	x	x	6	-6	x	x	x
COCc1ccc(CN2CCCC(C(=O)c3sccc3C)C2)o1 (configuration not stated)	-25	38*	-1	-19	1	x	x
c1ccc2c(CN3CCN(C4CCCCC4)CC3)c[nH]c2c1	-10	-10	-1	-18	0	x	x
c1cc(CNCCc2ccc3c(c2)OCO3)ccn1	8	-20	4	-32	-1	u	3%
COc1ccc2c(c1)CC1(CN2C)C(=O)NC(=O)N(CCc2ccccc2)C1=O (configuration not stated)	7	-32	2	12	0	x	x
O=C(Nc1ccccc1)Oc1ccccc1	5	-5	-2	1	0	x	x
COc1ccc(C(SCC(NC(=O)OCc2ccccc2)C(=O)O)c2ccc(OC)cc2)cc1 (configuration not stated)	x	x	2	-5	x	x	x
CC(C(N)=O)N1CC(c2ccccc2)CC1=O (configuration not stated)	-19	0	1	-12	45*	0%	-2%
COc1ccc(OCC(=O)N2CCN(Cc3ccc4c(c3)OCO4)CC2)cc1	6	-6	-1	-18	0	x	x
Cc1ccccc1CN1C(=O)C(C)N=C(c2ccccc2)c2ccccc21 (configuration not stated)	1	x	x	x	1	x	x
O=C(COc1cccc(Cl)c1)N1CCN(CCc2ccncc2)CC1	-6	x	x	x	-1	x	x
CCOC(=O)C1(CCc2ccccc2)CCN(Cc2cccc3cnccc23)CC1	-7	-19	0	-10	2	x	x
N#C/C=C/C#N	5	3	2	-1	0	-2%	-5%
COc1ccccc1N1CCN(Cc2ccc(F)cc2)CC1	-22	76*	6	-11	38*	-4%	-1%
O=C1NC(=O)C(Nc2ccccc2)C(=O)N1	x	x	-4	-3	x	x	x
COc1cc(O)c2c(c1)/C=C/C[C@H](O)[C@H](O)C(=O)CCC[C@H](C)OC2=O	x	x	13	11	x	x	x
